Source: PubChem (The Scripps Research Institute Molecular Screening Center)
FBW7 act: human FBW7 E3 ligase activation, primary screen. normalized activity (activation), % at 26.1 µM. AlphaScreen FBW7–phospho-cyclin E peptide binding, activator screen. actives 0.13% (n = 650,000). Q969H0; in the data active = normalized activity above about 1.9%;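 note: purified mutant Fbw7 with reduced substrate affinity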
GPR151 ag: activates the human receptor GPR151; Q8TDV0; PathHunter beta-arrestin GPR151 cells, luminescence; activation, % at 11.2 µM; actives 1% (n = 650,000); AID 1508602; in the data active = activation above about 4.9%
Target sequence (Q8TDV0 whole entry, looked up): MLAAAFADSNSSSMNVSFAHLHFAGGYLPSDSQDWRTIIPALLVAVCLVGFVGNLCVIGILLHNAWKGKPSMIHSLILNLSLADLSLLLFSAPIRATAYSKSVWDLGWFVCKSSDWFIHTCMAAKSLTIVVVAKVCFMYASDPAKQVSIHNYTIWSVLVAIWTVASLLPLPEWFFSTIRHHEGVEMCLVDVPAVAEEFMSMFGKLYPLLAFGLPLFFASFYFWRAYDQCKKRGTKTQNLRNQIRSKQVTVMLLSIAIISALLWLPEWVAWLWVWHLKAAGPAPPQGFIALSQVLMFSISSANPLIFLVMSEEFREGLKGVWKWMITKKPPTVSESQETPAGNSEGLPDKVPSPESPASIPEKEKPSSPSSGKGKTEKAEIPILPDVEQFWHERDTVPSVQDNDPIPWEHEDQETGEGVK
MITF inh: human MITF inhibition, primary screen | actives 0.91% (n = 650,000) | O75030 | AID 1259374 | inhibition, % at 2.6 µM | AlphaScreen MITF homodimerization, bead proximity signal; in the data active = inhibition above about 50%
TEAD-YAP inh: TEAD-YAP interaction inhibition; HEK-TIYL cells, TEAD-Gal4/YAP UAS-luciferase luminescence; inhibition, % at 9.12 µM; actives 1.4% (n = 640,000); in the data active = inhibition above about 32%
GPR151 conf act: human GPR151 activation, confirmation screen; shares compounds with GPR151 ag; 6,700 tested, under 10 active; activation, % at 11.2 µM; GPR151 PathHunter beta-arrestin cells, luminescence, 90 min; % of EA-reagent control over plate median; AID 1508609;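 active = mean percent activation across replicates above the confirmation screen cutoff of 4.91%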
GPR119 counter: counter-screen for GPR151 activators: effect on human GPR119; activation, % at 11.2 µM; GPR119 PathHunter beta-arrestin cells, luminescence, 90 min; 0 = compound-well median, 100 = enzyme-acceptor control; actives 0.3% (n = 6,700); shares compounds with GPR151 ag;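 active = mean percent activation in the counterscreen above 29.09%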;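 note: counterscreen on off-target GPR119 to flag nonselective hits from the GPR151 activator screen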
Hits are given with their value; 0 = inactive; - = no result shown; ! = not confirmed by another sample. Rows were chosen to be rich in hits. Some 3.5% of all compounds tested hit in one or more screens of this group.

SMILES	FBW7 act	GPR151 ag	MITF inh	TEAD-YAP inh	GPR151 conf act	GPR119 counter
Cc1nn(C)c(C)c1-c1nccc(NCc2nc3ccccc3[nH]2)n1	0	5.9	0	0	0	0
CCOC(=O)C1=C(C)OC(N)=C(C#N)C1c1ccc(OC)c(OCC)c1 (stereo unspecified)	0	5.2	0	0	0	0
CC(C)NC(=O)c1ccc(C(=O)C(F)(F)F)cc1	0	5.6	0	0	0	0
C=CCc1ccc(OCCOc2ccc(/C=C3/C(=N)N4N=C(C)SC4=NC3=O)cc2)c(OC)c1	0	0	0	0	-	-
COC(=O)c1ccccc1NC(=O)c1nn(-c2cccc(OC)c2)c(=O)c2ccccc12	0	0	0	0	-	-
COc1ccc2c(c1)OC[C@@H](Cc1ccc(OC)c(OC)c1)[C@@H]2O	0	5.0!	0	0	0	0
COC(=O)c1sccc1NC(=S)Nc1ccc(OC)c(OC)c1	0	6.0	0	0	0	0
Cc1ccc(-c2nnc(C3CCN(S(=O)(=O)c4ccc(Cl)s4)CC3)o2)cc1	0	7.0	0	0	0	0
CC(=O)c1cn(CC(=O)Nc2ccccc2)c2ccccc12	0	0	0	0	-	-
COc1ccc(S(=O)(=O)CCC(=O)Nc2nc3ccc(C)cc3s2)cc1	0	0	0	0	-	-
CCCCC(=O)Nc1ccc(C(=O)NCc2ccccc2Cl)cc1	0	0	0	0	-	-
COC(=O)C(C)N1C(=O)S/C(=C/c2cccn2C)C1=O (stereo unspecified)	0	5.5	0	0	0	0
C=CCNC(=O)C(C)N(c1ccc(C)cc1)S(C)(=O)=O (stereo unspecified)	0	0	0	0	-	-
CCOc1ccccc1Nc1ccc(C(=O)N2CCCC2)cn1	0	8.7	0	0	0	0
O=[N+]([O-])c1ccc(Cl)c(S(=O)(=O)N2CCN(Cc3ccccc3)CC2)c1	0	0	0	0	-	-
CC(=O)Nc1c2c(nn1-c1nc3ccccc3s1)CCC2	0	0	0	0	-	-
CCC(=O)N1c2ccccc2-c2nnc(SC)nc2OC1c1ccc(Cl)cc1 (stereo unspecified)	0	0	0	0	-	-
O=C(N/N=C/c1ccccc1O)/C(=C/c1ccccc1)NC(=O)c1ccccc1	0	0	0	0	-	-
c1ccc(CN2CCC(Nc3ncnc4nc(Nc5ccc(N6CCOCC6)cc5)[nH]c34)CC2)cc1	0	0	0	0	-	-
CCOC(=O)c1sc(N2C(=O)C(=O)/C(=C(/O)c3ccc(C)cc3)C2c2ccc(Br)cc2)nc1C (stereo unspecified)	0	0	0	0	-	-
O=C(Nc1ccccc1Br)c1c(O)c2cccc3c2n(c1=O)CC3	0	5.4	0	0	0	0
CCOc1ccc2nc(SCC(=O)NCC3CCCO3)c(C#N)cc2c1 (stereo unspecified)	0	0	0	0	-	-
CCCCCCOc1ccc(-c2ncc(CCCCC)cn2)cc1	0	5.8	0	0	0	0
CCOc1ccc(/C=C2/C(=O)NC(=O)N(Cc3ccc(F)cc3)C2=O)cc1	0	0	0	0	-	-
COc1cc(/C=C2/N=C(c3ccccc3)NC2=O)cc(OC)c1OC	0	5.4	0	0	0	0
SMILES	FBW7 act	GPR151 ag	MITF inh	TEAD-YAP inh	GPR151 conf act	GPR119 counter
O=C(NNC(=O)c1ccc(Cl)s1)Nc1ccc2c(c1)OCO2	0	5.2	0	0	0	0
Cc1nc(NC(C)c2ccccc2)cc(-c2cncc(Br)c2)n1 (stereo unspecified)	0	0	0	0	-	-
CSC(=N)N	0	11!	0	0	0	0
Cc1ccc(NC(=O)CCc2nnc3ccc(N4CCC(C)CC4)nn23)cc1	0	5.0	0	0	0	0
CCOC(=O)CSc1nc2cc(C(=O)NC3CCCCC3)ccc2c(=O)n1CCc1ccccc1	0	5.1	0	0	0	0
O=C(CCn1nc(-c2ccccc2)c2ccccc2c1=O)NCc1ccccc1	0	18	0	0	0	0
Cc1cnccc1NC(=O)c1cccs1	0	0	0	0	-	-
Cc1c(C(=O)OC(C)C)sc(NC(=O)c2ccccc2F)c1C#N	0	5.8	0	0	0	0
COc1cc(NC(=O)c2ccccc2OC)c(C(=O)O)cc1OC	0	6.7	0	0	0	0
COc1ccc(/C=N/NC(=O)CNC(=O)c2ccccc2Br)cc1OC	0	7.6	0	0	0	0
CCOc1ccc(N=C2C(=O)Nc3ccc([N+](=O)[O-])cc32)cc1	0	0	0	0	-	-
CC1=C(C(=O)N2CCOCC2)C(c2ccc(O)cc2)NC(=S)N1 (stereo unspecified)	0	8.8	0	0	0	0
COc1ccc(-c2cc(C(=O)NCC(C)C)on2)cc1OC	0	7.8	0	0	0	0
COCCNC(=O)c1cc2c(=O)n3cccc(C)c3nc2n1C	0	0	0	0	-	-
CCOC(=O)c1c(C)[nH]c(NC(=O)Nc2ccc(F)cc2)c1C	0	0	0	0	-	-
CC1=C(c2ccc(C)cc2)S(=O)(=O)N=C1Nc1ccc(Br)cc1F	0	8.7	0	0	0	0
Cc1cc(C)c(/C=C2\SC(N)=NC2=O)c(C)c1	0	7.8	0	0	0	0
CCOc1ccc(C(=O)N[C@H](C(=O)NCCC(C)C)C(C)C)cc1	0	0	0	0	-	-
N#CC1=C(N)Oc2n[nH]c(-c3ccccc3)c2C1c1ccc(Cl)c([N+](=O)[O-])c1 (stereo unspecified)	0	6.1	0	0	0	0
CC(C)CCNC(=O)c1c(O)c2cccc3c2n(c1=O)CC3	0	7.0	0	0	0	0
C#CCOc1cc([N+](=O)[O-])ccc1OC	0	0	0	0	-	-
Cc1ccc(CNC(=O)c2ccc(CNc3c(N4CCOCC4)c(=O)c3=O)cc2)cc1	0	0	0	0	-	-
Cc1ccccc1C(=O)NC(=S)Nc1sc2c(c1C(N)=O)CCC2	0	0	0	0	-	-
CCCCSc1nnc2c(n1)OC(C)(C)Nc1ccccc1-2	0	5.1	0	0	0	0
O=C(/C=C/c1cccc([N+](=O)[O-])c1)Nc1ccc(S(=O)(=O)NC2=NCCCCC2)cc1	0	0	0	0	-	-
SMILES	FBW7 act	GPR151 ag	MITF inh	TEAD-YAP inh	GPR151 conf act	GPR119 counter
Cc1ccc(Cl)cc1NS(=O)(=O)c1ccc(NS(C)(=O)=O)cc1	0	0	0	0	-	-
COC(=O)CCC(=O)OC1(C)C(=O)C=C2C=C(C3CC3)OC=C2C1=O (stereo unspecified)	0	5.8	0	-	0	0
O=c1c2ccc(Cl)cc2[nH]c(=S)n1Cc1ccc2c(c1)OCO2	0	0	0	0	-	-
O=C(N/N=C/c1cccc(O)c1O)c1nn(Cc2ccccc2)c(=O)c2ccccc12	0	0	0	0	-	-
CCNc1nc(Nc2ccc3c(c2)OCO3)c2ncn(C(C)C)c2n1	0	0	0	0	-	-
Cn1c(=O)c2c(SCC(=O)O)nc(-c3ccccc3Cl)nc2n(C)c1=O	0	4.9	0	0	0	0
COc1ccc(N(CC(=O)NCc2ccccc2)S(=O)(=O)c2ccc(C)c([N+](=O)[O-])c2)cc1	0	0	0	0	-	-
COc1ccccc1C(=O)COC(=O)C1(C)CC1(Cl)Cl (stereo unspecified)	0	7.6	0	0	0	0
CN(CCc1ccccn1)C(=O)c1ccc(N2CC3CC(C2)c2cccc(=O)n2C3)c(NC(=O)c2cccs2)c1 (stereo unspecified)	0	7.4	0	0	0	0
COc1ccc(-c2noc(N3CCN(c4ccc(C)cc4)C(C)C3)n2)cc1 (stereo unspecified)	0	5.0	0	0	0	0
COc1ccc(/C=N/NC(=O)CNC(=O)c2ccccc2Br)cc1	0	0	0	0	-	-
